The panel holds about 79,000 compounds, 15% with a hit somewhere; the sample as a whole holds those more often. Cut-off read from the data, not from the text of the source: active = growth inhibition above about 70%; inactive = the rest.
What was measured:
[1] = NCI Yeast Anticancer Drug Screen. Data for the rad50 strain (AID 155);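 note: 0% = growth of vehicle-only cultures of the same strain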; details: S. cerevisiae rad50 strain growth inhibition; at 50.0 µM; active compounds read high
In short: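 Vehicle-treated cultures provide the reference for the growth inhibition reported for compound-exposed, repair-deficient yeast.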

[2] = NCI Yeast Anticancer Drug Screen. Data for the mec2-1 strain (AID 157); details: S. cerevisiae mec2-1 strain, at 50.0 µM, active compounds read high
In short: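 mec2-1 yeast strain, carrying an alteration in DNA damage repair or cell cycle control, was exposed to compounds; growth inhibition was measured relative to vehicle-treated controls.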

[3] = NCI Yeast Anticancer Drug Screen. Data for the sgs1 mgt1 strain (AID 161);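 note: 0% = growth of cultures given vehicle only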; details: S. cerevisiae sgs1 mgt1 strain, at 50.0 µM, active compounds read high
In short: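 Growth of a repair-deficient yeast mutant was monitored after compound treatment and expressed as inhibition relative to vehicle-treated cultures.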

[4] = NCI Yeast Anticancer Drug Screen. Data for the cln2 rad14 strain (AID 165);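 note: 0% = growth equal to vehicle treated cultures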; details: S. cerevisiae cln2 rad14 strain, at 50.0 µM, active compounds read high
In short: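 Yeast carrying cln2 and rad14 alterations (cell cycle control and DNA damage repair) were exposed to compounds. Growth inhibition was measured against vehicle-treated controls.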

[5] = NCI Yeast Anticancer Drug Screen. Data for the bub3 strain (AID 167); details: S. cerevisiae bub3 mutant strain, at 50.0 µM, active compounds read high
In short: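 Mutant yeast screening strain plus compound; vehicle-treated cultures serve as the 0% inhibition reference.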

[6] = NCI Yeast Anticancer Drug Screen. Data for the mlh1 rad18 strain (AID 175); details: S. cerevisiae mlh1 rad18 strain growth inhibition; at 50.0 µM; active compounds read high
In short: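 Growth inhibition of the yeast strain was measured after compound exposure and expressed relative to vehicle-treated controls. The strain carries defined defects in DNA damage repair.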

Measured: growth inhibition

CN(C)CC1CC=CCC1CN(C)C (stereo not drawn)
inactive: [1] -19.8% | [2] 0% | [3] -5.6% | [4] -15.7% | [5] 6.85% | [6] -8.7%

CN1C(=O)/C(=C2\SC(=O)N(CN3CCCCC3)C2=O)c2cc(Br)ccc21
inactive: [1] -10.6% | [2] -1.2% | [3] -11.2% | [4] 10.2% | [5] -2.45% | [6] 18.1%

Cc1ccc2[nH]c(=S)n(CCc3ccccc3)c(=O)c2c1
inactive: [1] -1.95% | [2] -23% | [3] 29.9% | [4] 6.85% | [5] 10.4% | [6] 13.7%

Reference: PubChem BioAssay (NCI)
